DT40 TDP1 CPT: growth inhibition of DT40 Tdp1-/-;hTDP1 cells with camptothecin (screen for TDP1 inhibitors) | chicken DT40 Tdp1-/-;hTDP1 cells + 20 nM CPT, ATP luminescence, 48 h | 12% of 420,000 active | Potency, µM (highest dose often 46.2 µM), for the others: at the top dose activity change, negative = growth inhibition, actives largely listed as inhibitors | AID 686979; note: potency is the fitted concentration of half-maximal effect; nearly all actives have a fitted effect of over 55% in size
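Chicken DT40 Tdp1-/- cells complemented with human TDP1, 400 cells/well, exposed to compounds plus 20 nM camptothecin for at least 48 h at 37 C; viability read as ATP content by CellTiter-Glo luminescence.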
DT40 TDP1 no CPT: qHTS for Inhibitors of human tyrosyl-DNA phosphodiesterase 1 (TDP1): qHTS in cells in absence of CPT; DT40 Tdp1-/- hTDP1 cells, no CPT, ATP luminescence, 48 h; Potency, µM (doses to about 46.2 µM), for the others: at the top dose activity change, negative = growth inhibition, usual class: inhibitors; 15% of 420,000 active; AID 686978, 2013; note: potency is the fitted concentration of half-maximal effect; nearly all actives have a fitted effect of over 55% in size
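Cells were dispensed at 400 per well, compounds added by pin tool, plates incubated ≥48 hr at 37 °C, then CellTiter-Glo added for 30 min at room temperature before luminescence reading. Line: DT40 Tdp1-/- complemented with hTDP1; camptothecin omitted.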
Six1-Eya2 blk: blocks human Six1 binding to Eya2; Q15475+O00167; AlphaScreen GST-Six1/His-Eya2 binding, biochemical; stronger effect = lower value; activity change, % (concentration not given with the values); 0.56% of 360,000 active; in the data active = activity change below about -65%; inconclusive = mostly about -30% to -63%
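GST-Six1 + His-Eya2 (5X stock: 250/500 nM); Tris pH 8.0, 300 mM NaCl, 0.05% BSA, 0.02% Tween 20; GSH donor/Ni acceptor beads; 1 h 37 °C dark; AlphaScreen readout.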
TDP1 block: inhibitors of human tyrosyl-DNA phosphodiesterase TDP1 | Q9NUW8 | recombinant TDP1, AlphaScreen DNA substrate cleavage | Potency, µM (top dose mostly 130 µM), inactives show at the top dose activity change, negative = inhibition, actives largely listed as inhibitors | 0.28% of 350,000 active; note: potency is the fitted concentration of half-maximal effect; nearly all actives have a fitted effect of over 40% in size
Target sequence (Q9NUW8 whole entry, looked up): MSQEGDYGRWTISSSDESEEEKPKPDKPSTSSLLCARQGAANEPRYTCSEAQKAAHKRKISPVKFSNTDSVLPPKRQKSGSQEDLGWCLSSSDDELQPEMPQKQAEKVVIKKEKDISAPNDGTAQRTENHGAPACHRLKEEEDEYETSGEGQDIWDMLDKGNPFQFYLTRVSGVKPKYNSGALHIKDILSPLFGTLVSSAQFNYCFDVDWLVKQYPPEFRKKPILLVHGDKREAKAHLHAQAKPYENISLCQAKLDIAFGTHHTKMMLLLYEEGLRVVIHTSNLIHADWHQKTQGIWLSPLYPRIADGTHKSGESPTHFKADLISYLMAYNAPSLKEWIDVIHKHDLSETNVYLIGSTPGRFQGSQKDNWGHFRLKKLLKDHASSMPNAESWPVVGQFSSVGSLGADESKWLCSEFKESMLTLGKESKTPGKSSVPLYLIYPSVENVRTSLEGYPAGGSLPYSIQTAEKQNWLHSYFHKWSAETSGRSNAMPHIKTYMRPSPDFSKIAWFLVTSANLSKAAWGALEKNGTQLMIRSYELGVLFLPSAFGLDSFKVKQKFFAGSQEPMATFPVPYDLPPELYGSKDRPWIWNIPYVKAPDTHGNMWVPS
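Compounds were preincubated with Tdp1 (1 nM final) for 15 min at room temperature before substrate (15 nM final) started a 5 min reaction; beads (10 ug/ml final) were then added for 10 min before AlphaScreen detection.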
IL-1B inflam inh: blocks inflammasome-driven IL-1 beta release | THP-1 LPS/ATP IL-1B secretion, AlphaLISA, 16 h; stronger effect = lower value | activity change, % at 57.5 µM | 4.7% of 360,000 active | AID 743279; in the data active = activity change below about -50%; inconclusive = mostly about -30% to -49%
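THP-1 cells pretreated 1 hr with compounds (up to 57.5 uM final), then stimulated with LPS (250 ng/mL final) plus ATP (1.25 mM final); secreted IL-1B measured by AlphaLISA after 16 hr, decreased signal indicating inhibition.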
CtBP-E1A inh: CtBP/E1A binding inhibition; 0.49% of 340,000 active; AlphaScreen GST-E1A/His-CtBP binding, 1536-well; stronger effect = lower value; activity change, % (no concentration beside the values); in the data active = activity change below about -65%; inconclusive = mostly about -30% to -63%
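GST-E1A and His-tagged CtBP (125 nM each as 5X stock) were preincubated with pin-transferred compound for 2 h at 37 °C in the dark, then glutathione donor and nickel acceptor beads were added for 1 h before AlphaScreen reading.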
An asterisk follows results filed as active; ! = repeats disagree; [ ] = another dose, or the depositor's remark. Shown are actives, neighbours in structure and some others; about 18% of the full set was active somewhere. Unless noted, calls come from the whole dose curve; as a rule, active = well fitted curve in the direction sought with a large enough effect; inconclusive = small, poorly fitted or top-dose-only effect, or another doubt; inactive = no such curve, though single readings can be large; an effect the other way counts as inactive or inconclusive. % is set by controls: 0 for no effect and ±100 for the full control effect.

Results for COc1ccccc1CCNS(=O)(=O)c1cc2c3c(c1)CCN3C(=O)CC2 ?
DT40 TDP1 CPT: -5.4%; DT40 TDP1 no CPT: -22.7%; Six1-Eya2 blk: 0.8; TDP1 block: -1.3%; IL-1B inflam inh: 14.1; CtBP-E1A inh: 3.1

What do the screens show for `CC(C)CCn1c(O)c(N=Nc2ccccn2)c2ccccc21`?
DT40 TDP1 CPT: inconclusive; DT40 TDP1 no CPT: inconclusive; Six1-Eya2 blk: 15.6; TDP1 block: 9.4%; IL-1B inflam inh: -0.6; CtBP-E1A inh: 12.2

Results for CCOc1ccc2nc(N3CCC(C(=O)N4CCN(c5ncccn5)CC4)CC3)sc2c1 ?
DT40 TDP1 CPT: inconclusive; DT40 TDP1 no CPT: inconclusive; Six1-Eya2 blk: 4.7; IL-1B inflam inh: 4.1; CtBP-E1A inh: 1.0

Results for O=C(COc1c(Br)cc(Br)c2cccnc12)Nc1ccccc1F ?
DT40 TDP1 CPT: inconclusive; DT40 TDP1 no CPT: 18.4µM*; Six1-Eya2 blk: -8.4; TDP1 block: 5.1%; IL-1B inflam inh: 15.3

How did CCOC(=O)N1CCN(CC(O)c2c[nH]c3ccccc23)CC1 (configuration not stated) do in these assays?
DT40 TDP1 CPT: inconclusive; DT40 TDP1 no CPT: -23.2%; Six1-Eya2 blk: -1.4; IL-1B inflam inh: -25.4; CtBP-E1A inh: -21.5

Results for Nc1nc2n[nH]nc2c(=O)[nH]1 ?
DT40 TDP1 CPT: 7.31µM*; DT40 TDP1 no CPT: 7.31µM*; Six1-Eya2 blk: 4.5; TDP1 block: -10.8%[21 µM]; IL-1B inflam inh: 40.7; CtBP-E1A inh: -18.8

How did CCOc1ccc(-c2nn(-c3ccccc3)cc2/C=C(\C#N)S(=O)(=O)c2ccccc2)cc1C do in these assays?
DT40 TDP1 CPT: inconclusive; DT40 TDP1 no CPT: 13µM*; Six1-Eya2 blk: 11.3; TDP1 block: 5.8%; IL-1B inflam inh: -14.7; CtBP-E1A inh: 13.6

Results for O=C(Nc1nnc(-c2cc(Cl)ccc2Cl)o1)c1ccc2c(c1)OCCO2 ?
DT40 TDP1 CPT: inconclusive; DT40 TDP1 no CPT: 16.4µM*; TDP1 block: 5.4%

How did CC(=O)N1CCN(S(=O)(=O)c2cccc(C(=O)N3CCN(S(=O)(=O)c4c(C)c(C)cc(C)c4C)CC3)c2)CC1 do in these assays?
DT40 TDP1 CPT: inconclusive; DT40 TDP1 no CPT: 20.6µM*; Six1-Eya2 blk: -1.8; IL-1B inflam inh: -14.8; CtBP-E1A inh: 0.0

What do the screens show for `CC1CN(c2ccc([N+](=O)[O-])c(NCCOc3ccccc3)c2)CCN1` (configuration not stated)?
DT40 TDP1 CPT: inconclusive; DT40 TDP1 no CPT: inconclusive; Six1-Eya2 blk: -22.7; TDP1 block: 10.8%; IL-1B inflam inh: -61.6*; CtBP-E1A inh: -24.9

What do the screens show for `COCCCNC(=O)COc1ccc(-c2nccc(-c3ccccn3)n2)cc1`?
DT40 TDP1 CPT: inconclusive; DT40 TDP1 no CPT: inconclusive; Six1-Eya2 blk: -8.1; TDP1 block: 5.3%; IL-1B inflam inh: -13.0; CtBP-E1A inh: -3.3

Results for c1ccc(-c2cncn2-c2ccccc2)cc1 ?
DT40 TDP1 CPT: -16.9%; DT40 TDP1 no CPT: inconclusive; Six1-Eya2 blk: -4.7; TDP1 block: 8.0%; IL-1B inflam inh: 14.3; CtBP-E1A inh: -9.6

How did Cc1nn(-c2ccc([N+](=O)[O-])cc2)c2c1C(c1cccc(Br)c1)N1C(=N2)C(=O)Nc2ccccc21 (configuration not stated) do in these assays?
DT40 TDP1 CPT: 2.59µM*; DT40 TDP1 no CPT: 3.26µM*; Six1-Eya2 blk: 1.2; TDP1 block: 2.8%; IL-1B inflam inh: 3.2; CtBP-E1A inh: -10.2

How did CCOC(=O)c1c(C)[nH]c(C)c1S(=O)(=O)NCC1CCN(Cc2cccc(F)c2)CC1 do in these assays?
DT40 TDP1 CPT: -2.9%; DT40 TDP1 no CPT: -20.8%; Six1-Eya2 blk: -8.5; TDP1 block: 0.5%; IL-1B inflam inh: -5.1

Results for Cc1cc(C)cc(NC(=O)C2CCCN2S(=O)(=O)c2ccc3c(c2)C(C)(C)C(=O)N3C)c1 (configuration not stated) ?
DT40 TDP1 CPT: 16.4µM*; DT40 TDP1 no CPT: inconclusive; Six1-Eya2 blk: -1.3; TDP1 block: -2.6%; IL-1B inflam inh: 12.0; CtBP-E1A inh: 4.2

What do the screens show for `Cc1ncc(C(O)c2ccc(N(C)C)cc2)n1Cc1ccccc1` (configuration not stated)?
DT40 TDP1 CPT: inconclusive; DT40 TDP1 no CPT: 23.1µM*; Six1-Eya2 blk: -3.7; IL-1B inflam inh: -2.3; CtBP-E1A inh: -6.1

How did COc1ccc(-c2c3c(nc4sc(C(=O)Nc5ccccc5)c(N)c24)CCC3)cc1 do in these assays?
DT40 TDP1 CPT: -9.8%; DT40 TDP1 no CPT: inconclusive; Six1-Eya2 blk: -0.8; IL-1B inflam inh: inconclusive; CtBP-E1A inh: 3.3

How did Cc1cc(C(=O)N2CCN(c3ccccc3)CC2)c(C)o1 do in these assays?
DT40 TDP1 CPT: 0.2%; DT40 TDP1 no CPT: -5.8%; Six1-Eya2 blk: -8.1; TDP1 block: 4.8%; IL-1B inflam inh: -5.6; CtBP-E1A inh: -12.9

What do the screens show for `O=C(c1ccccc1)N1CCN(c2cc(Cl)nc3cc(-c4cccc(Cl)c4)nn23)CC1`?
DT40 TDP1 CPT: 16.4µM*; DT40 TDP1 no CPT: 4.61µM*; Six1-Eya2 blk: -11.9; IL-1B inflam inh: -18.4; CtBP-E1A inh: -6.4

Results for CCN1CCN(C(c2ccccn2)c2c(NC(=O)c3ccccc3)sc(C)c2C)CC1 (configuration not stated) ?
DT40 TDP1 CPT: 8.2µM*; DT40 TDP1 no CPT: 8.2µM*; Six1-Eya2 blk: -18.0; TDP1 block: 1.5%; IL-1B inflam inh: inconclusive; CtBP-E1A inh: -8.2

What do the screens show for `O=C(CSc1nc(C(F)(F)F)cc(=O)[nH]1)N1CCC(Cc2ccccc2)CC1`?
DT40 TDP1 CPT: -10.9%; DT40 TDP1 no CPT: 11.6µM*; Six1-Eya2 blk: -7.8; TDP1 block: -15.1%[0.505 µM]; IL-1B inflam inh: -19.3; CtBP-E1A inh: -1.9

How did CC1CN(C(=O)c2ccccc2OCc2ccc(Cl)cc2Cl)CC(C)O1 (configuration not stated) do in these assays?
DT40 TDP1 CPT: 16.4µM*; DT40 TDP1 no CPT: 3.66µM*; Six1-Eya2 blk: 8.0; TDP1 block: -4.6%; IL-1B inflam inh: -2.8; CtBP-E1A inh: 4.8

How did Cc1ccccc1CNc1ccc(C(CC(N)=O)NC(=O)c2ccccc2)cc1[N+](=O)[O-] (configuration not stated) do in these assays?
DT40 TDP1 CPT: 16.4µM*; DT40 TDP1 no CPT: 23.1µM*; Six1-Eya2 blk: -28.1; TDP1 block: 2.5%; IL-1B inflam inh: -78.4*; CtBP-E1A inh: -3.2

How did CC(=O)N1CCCC(C)(C(=O)Nc2ccc3nc(C)ccc3c2)C1 (configuration not stated) do in these assays?
DT40 TDP1 CPT: -8.3%; DT40 TDP1 no CPT: -5.7%; Six1-Eya2 blk: -0.4; IL-1B inflam inh: 47.2; CtBP-E1A inh: 6.7

Source: PubChem BioAssay (National Center for Advancing Translational Sciences (NCATS))
